Experimental data taken from the supplement of paper PMC10646978.
± gives the standard deviation.

Experiments:
Conditions in all cases: modulator concentration 10 µM
[1] = system: RAW-Dual (murine macrophage reporter line); test: NF-kB reporter (SEAP) activity fold change vs agonist alone; higher = enhanced NF-kB activity
How it was run: (§1)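 Overnight stimulation with a PRR agonist followed pre-incubation for 1 hour at 37 °C with compound at 10 μM final. This was done in RAW-Dual murine macrophage reporter cells seeded at 50 000 per well in 384-well plates. NF-κB (SEAP, QUANTI-Blue absorbance at 620 nm) and IRF (Lucia luciferase, QUANTI-Luc luminescence) were read from the supernatant. Each reporter's fold change relative to the mean agonist-only control on the same plate was averaged over replicate plates.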

[2] = system: RAW-Dual (murine macrophage reporter line); test: IRF reporter (Lucia luciferase) activity fold change vs agonist alone; higher = enhanced IRF activity
How it was run: as §1

[3] = system: RAW-Dual (murine macrophage reporter line); test: viability score (confluency relative to resting cells, overnight) (fraction); higher = more viable, active = viable (0.7 or more)
How it was run: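 RAW-Dual macrophages in 384-well plates were exposed overnight to compound at 10 μM final. Confluency was imaged with IncuCyte, and two confluency masks were generated with IncuCyte software over all imaged wells. The viability score is confluency expressed relative to resting cells. Compounds were called viable if both masks exceeded 70% of resting cells.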

[4] = agonist: CpG ODN 1826 0.5 ug/mL

Row | Compound | NF-kB reporter [1, 4] | NF-kB reporter ([1]; agonist: LPS 0.1 ug/mL) | NF-kB reporter ([1]; agonist: MPLA […]) | IRF reporter ([2]; agonist: 3'3'-cGAMP 10 ug/mL) | IRF reporter ([2]; agonist: LPS 0.1 ug/mL) | IRF reporter ([2]; agonist: MPLA […]) | viability score [3]
1 | CCCCc1c(CCC)c(=N)c2ccccc2n1C.I | 0.992 ± 0.098 | 1.18 ± 0.091 | 1.56 ± 0.15 | 1.09 ± 0.048 | 1.67 ± 0.22 | 2.14 ± 0.32 | 1.01 (active)
2 | Cc1cn(C2C=CC(CO)O2)c(=O)[nH]c1=O (stereo unspecified) | 1.02 ± 0.15 | 0.902 ± 0.27 | 0.981 ± 0.06 | 0.886 ± 0.041 | 1.04 ± 0.27 | 1.04 ± 0.2 | 0.984 (active)
3 | CCC(C)n1ncn(-c2ccc(N3CCN(c4ccc(OC[C@H]5CO[C@](Cn6cncn6)(c6ccc(Cl)cc6Cl)O5)cc4)CC3)cc2)c1=O (stereo partly specified) | 1.57 ± 0.47 | 1.04 ± 0.057 | 1.1 ± 0.089 | 0.921 ± 0.044 | 1.2 ± 0.14 | 1.32 ± 0.13 | 0.994 (active)
4 | CC(=O)Nc1ccc(S(=O)(=O)N2CCC(Oc3cc(C)nc(C)n3)C2)cc1 (stereo unspecified) | 0.919 ± 0.039 | 0.923 ± 0.098 | 1.04 ± 0.092 | 0.998 ± 0.08 | 0.936 ± 0.12 | 0.983 ± 0.32 | 0.97 (active)
5 | NNc1ncnc2scc(-c3ccc(Cl)cc3)c12 | 0.931 ± 0.071 | 0.867 ± 0.07 | 1.32 ± 0.42 | 0.333 ± 0.015 | 1.3 ± 0.15 | 1.48 ± 0.21 | 0.997 (active)
6 | O=C(O)C=Cc1ccc2c(c1)OCCO2 | 1 ± 0.077 | 0.902 ± 0.075 | 1.14 ± 0.12 | 1.07 ± 0.059 | 1.35 ± 0.2 | 1.47 ± 0.33 | 1.02 (active)
7 | CNC(=O)c1ccc(Nc2ncc(C(F)(F)F)c(NCc3nccnc3N(C)S(C)(=O)=O)n2)cc1 | 1.25 ± 0.37 | 0.169 ± 0.013 | 2.19 ± 0.34 | 0.0196 ± 0.0024 | 0.0319 ± 0.0037 | 0.0361 ± 0.006 | 0.749 (active)
8 | CN(C)CCCC1(c2ccc(F)cc2)OCc2cc(C#N)ccc21.O=C(O)C(=O)O (stereo unspecified) | 1.13 ± 0.21 | 1.12 ± 0.32 | 1.07 ± 0.077 | 0.836 ± 0.047 | 1.28 ± 0.3 | 1.29 ± 0.1 | 0.993 (active)
9 | Cc1c(-c2ccccc2)nc2ccccc2c1C(=O)Nc1ccc(F)cc1F | 0.568 ± 0.25 | 0.889 ± 0.097 | 0.689 ± 0.11 | 0.918 ± 0.061 | 1.36 ± 0.1 | 1.12 ± 0.19 | 0.953 (active)
10 | OCCN1CCN(CCCN2c3ccccc3Sc3ccc(Cl)cc32)CC1 | 1.21 ± 0.051 | 0.614 ± 0.069 | 0.894 ± 0.077 | 3.18 ± 0.17 | 1.32 ± 0.18 | 1.49 ± 0.42 | 0.907 (active)
11 | CC(=O)Nc1nnc(S(N)(=O)=O)s1 | 1.57 ± 0.56 | 1.08 ± 0.18 | 1.07 ± 0.11 | 0.941 ± 0.029 | 1.28 ± 0.32 | 0.921 ± 0.095 | 0.998 (active)
12 | Cc1nc2n(c(=O)c1CCN1CCC(c3noc4cc(F)ccc34)CC1)CCCC2 | 0.741 ± 0.18 | 0.982 ± 0.09 | 0.915 ± 0.06 | 0.891 ± 0.036 | 1.13 ± 0.3 | 1.03 ± 0.13 | 1.01 (active)
13 | COc1ccc(CNCc2cccc3ccccc23)c(OC)c1 | 0.108 ± 0.013 | 0.586 ± 0.065 | 0.607 ± 0.063 | 0.968 ± 0.076 | 1.21 ± 0.12 | 1.36 ± 0.22 | 0.354 (inactive)
